Compound activity deposited in PubChem BioAssay by National Center for Advancing Translational Sciences (NCATS).
FMDV inh: foot and mouth disease virus antiviral activity; 410,000 compounds, 1.2% hits; FMDV antiviral cell-based qHTS; Potency, µM (highest dose often 57.9 µM), without a hit: at the top dose activity change, negative = inhibition, usual class: inhibitors; AID 1159524; calls by dose curve; tested in HEK293T cells; also: read-out not given here; potency is read from the fitted curve at half-maximal effect; nearly all actives have a fitted effect of over 45% in size
VACV Venus inh: vaccinia inhibition (Venus reporter). 330,000 compounds, 0.46% hits. Potency, µM (series often up to 36.5 µM), for inactives: top-dose activity change, negative = inhibition, usual class: inhibitors. Vaccinia virus Venus reporter expression, fluorescence; calls by dose curve; tested in A549 cells; also: potency is read from the fitted curve at half-maximal effect; nearly all actives have a fitted effect of over 30% in size
HCMV inh: human cytomegalovirus inhibition | HFF cells, HCMV-luciferase reporter, 72 h; active compounds read low | activity change, negative = inhibition, % at 57.5 µM | 410,000 compounds, 4.5% hits; in the data active = activity change below about -60%; inconclusive = no clear call, values can overlap the other calls; inactive = above about -39%
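Cell-based, HFFs, 1000 cells/well, 16 h 37C; cpds in DMSO + HCMV-luc, MOI 1 PFU/cell; 72 h 37C; OneGlo luminescence after 5 min RT; norm. to buffer vs Salinomycin 10uM.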
MARV entry inh: blocks Marburg virus binding to or entry into cells. Marburg virus pseudotyped entry inhibition, cell reporter. Potency, µM (highest dose often 37.8 µM), for inactives: at the highest dose activity change, negative = inhibition, most hits filed as inhibitors. 300,000 compounds, 1.8% hits. AID 540276; calls by dose curve; tested in HEK293 cells; also: potency is read from the fitted curve at half-maximal effect
Lassa entry inh: Lassa virus entry inhibition | Lassa virus pseudotype entry inhibition, cell reporter | Potency, µM (highest dose often 37.9 µM), without a hit: at the highest dose activity change, negative = inhibition, most hits filed as inhibitors | 300,000 compounds, 1.2% hits | AID 540256; calls by dose curve; tested in HEK293 cells; also: potency is read from the fitted curve at half-maximal effect; nearly all actives have a fitted effect of over 50% in size
Vaccinia mCherry: inhibitors of vaccinia virus infection (mCherry reporter signal) | AID 720579 | 310,000 compounds, 0.63% hits | Potency, µM (titrated, usually from 36.5 µM), without a hit: at the highest dose activity change, negative = inhibition, usual class: inhibitors | Vaccinia virus mCherry reporter infection, fluorescence; calls by dose curve; tested in A549 cells; also: potency is read from the fitted curve at half-maximal effect; nearly all actives have a fitted effect of over 35% in size
An asterisk follows results filed as active; i = inactive; ? = inconclusive; . = no result given; + = active, no number; ! = not active in a repeat; [ ] = remark or other dose. Only some compounds are listed: those with a hit (about 6.5% of all), similar ones and a draw of the others. % is scaled to controls: 0 for no effect and ±100 for the full control effect.

SMILES	FMDV inh	VACV Venus inh	HCMV inh	MARV entry inh	Lassa entry inh	Vaccinia mCherry
CCc1ccccc1NC(=O)/C(=C/c1ccco1)c1ccccc1	?	-25.8%	-23.9	?	15.8µM*	.
O=C(NCCN1CCOCC1)c1ccc2c(c1)N(Cc1ccccc1)C(=O)c1ccccc1S2	-2.2%	.	+	.	.	.
COc1ccc(OC)c2nc3c(C(=O)NCCN(C)C)cccc3nc12	-25.6%	?	-96.2*	?	?	?
CCOc1ccc(/C=N/NC(=O)c2[nH]c3ccc(C)cc3c2C)cc1	8.5%	-12.7%	-18.9	?	?	-11.3%
C=CCC[C@@H](Cc1ccc(F)cc1)C(=O)OC[C@@H](C)NC(=O)[C@@H](CC=C)CC(=O)N[C@H](CO)Cc1ccccc1	39.8µM*	?	-15.8	.	.	?
O=C(NCc1ccc2c(c1)OCO2)Nc1ccc([N+](=O)[O-])cc1	0.8%	-11.3%	-60.8*	2.2%[46.1 µM]	-8.6%[46.1 µM]	-5.9%
COc1ccccc1NS(=O)(=O)c1cccc(NC(=O)c2sc3ccccc3c2Cl)c1	14.1%	-7.5%	-67.7*	?	?	-18.4%
CC(=O)Nc1ccc(S(=O)(=O)N(C)C2CCN(C)CC2)cc1	-11.2%	2.9%	-27.3	-7.5%	2.4%	-9.3%
O=C(/C=C/c1ccccc1Cl)NCc1cccs1	29.4%	-12.3%	37.3	14.0%	18.4µM*	-11.5%
COc1ccc(CCNC(=O)c2ccc(N(C)S(=O)(=O)c3ccc(C)cc3)cc2)cc1	?	-26.5%	-11.3	-22.1%[46.1 µM]	?	?
Cc1ccc(NC(=O)C2=C(c3ccccc3)S(=O)(=O)CCS2(=O)=O)cc1	25.1µM*	?	-98.8*	?	?	?
Cc1oc(-c2cccc(Cl)c2)nc1CN1CCC(C(=O)NCCCN2CCN(c3ccc(F)cc3)CC2)CC1	?	?	-15.1	?	?	-29.8%
C=CCN1CC[C@]23c4c5ccc(O)c4O[C@H]2/C(=N/NC(=O)c2ccccc2)CC[C@@]3(O)[C@H]1C5	?	-7.9%	-63.7*	0.0891µM*!	?	i
COc1ccc(-c2cc(C(F)(F)F)nc(N3CCCCC3)n2)cc1OC	-24.3%	.	4.2	?	?	.
CCNC(=S)N=Nc1c(O)[nH]c2ccc(C(C)C)cc12	-24.3%	?	-65.8*	-23.3%	3.55µM*	?
COc1ccc(N=CC2=C(O)c3ccccc3C2=O)c(OC)c1	?	?	-31.2	?	2.51µM*	.
COc1ccc(-c2noc(CCCCC(=O)N3CCN(c4cc(C)ccc4C)CC3)n2)cc1	?	?	-96.3*	.	.	?
O=C(NC1CCCc2ccccc21)c1cnn2c1NC(=C1CC1)C=C2C(F)F (configuration not stated)	.	-29.2%	.	.	.	-17.7%
COc1cc2c(cc1OC)CN(c1ccc3ccccc3n1)CC2	-22.7%	?	-5.3	-19.3%[46.1 µM]	27.7%	?
C[N+](C)(CCOc1ccccc1)Cc1ccccc1 (tested in a mixture with another compound)	-7.5%	-3.6%	8.0	-0.7%	-4.1%	i
CC1CC(C)CN(CCOCCSc2ccccc2)C1 (configuration not stated)	-10.8%	-17.5%	4.7	?	9.2µM*	-2.8%
COc1ccc(C(=O)c2sc(Nc3cc(Cl)ccc3C)nc2N)cc1OC	0.0%	-9.5%	-13.2	.	7.8%[46.1 µM]	-21.6%
Cc1cc2c(cc1C)NC(c1nc3ccccc3[nH]1)C1=C(CC(C)(C)CC1=O)N2 (configuration not stated)	-13.2%	-17.0%	-104.6*	2.2%	11.3%	-11.0%
COc1cc(OC)cc(-c2cc3nc(C)c(CCC(=O)O)c(C)n3n2)c1	1.41µM*	-9.7%	-79.3*	-1.8%	.	9.3%
Cc1ccc(Nc2nc(N)c([N+](=O)[O-])c(N3CCC(C)CC3)n2)cc1C	-16.6%	-5.6%	-10.6	14.1µM*	-1.5%	-3.8%
SMILES	FMDV inh	VACV Venus inh	HCMV inh	MARV entry inh	Lassa entry inh	Vaccinia mCherry
COCC(=O)Nc1cc(C(=O)N2CCN(C3CCCC3)C(=O)C2)c2c(c1)nc(-c1ccncc1)n2C	-6.8%	4.5%	.	.	.	-9.1%
CCOC(=O)C(CC)/C(C)=N\NC(=O)c1ccccc1O (configuration not stated)	24.9%	?	-90.4*	?	-19.4%	?
COc1ccc(-c2nc(CN3CCC(C(=O)NCCCN4CCN(c5ccccc5F)CC4)CC3)c(C)o2)cc1OC	-33.9%	-6.2%[7.34 µM]	-104.0*	4.47µM*	?	-6.8%[7.34 µM]
Cc1nc2ncccn2c1-c1csc(Nc2ccc(N(C)C)cc2)n1	?	?	-64.6*	?	-3.2%	?
CCOC(=O)c1c(NC(=O)C2CCCCC2C(=O)O)sc2c1CCCC2 (configuration not stated)	.	.	.	-12.1%	.	.
OC1CCN(Cc2ccc3c(c2)CN(C/C=C/c2ccco2)CCO3)CC1	-6.0%	-1.5%	.	.	.	-1.4%
COc1ccc([C@]23Cc4ccccc4[C@H](O2)C2=C(O3)C(=O)c3ccccc3C2=O)cc1	.	.	.	10.6%[14.2 µM]	.	.
COc1ccc([C@H]2CC(=O)c3sc(N)nc3C2)cc1	.	.	.	-2.1%[46.1 µM]	.	.
CCc1nc(SCc2cc(=O)c3cc(C)ccc3[nH]2)n[nH]1	-9.0%	-9.8%	-10.4	.	-9.7%[46.1 µM]	-0.1%
COc1ccccc1CNc1nc(-c2cccc(NS(C)(=O)=O)c2)nc2ccccc12	-8.8%	.	.	.	.	.
CS(=O)(=O)c1cccc(NC(=O)C2CC2)c1	-10.9%	-12.7%	-33.0	-6.9%[46.1 µM]	1.0%[46.1 µM]	?
CCn1c(C)cc(/C=C2/NC(=O)N(c3ccccc3)C2=O)c1C	45.1%	.	-12.6	-24.5%	?	.
Cc1cccc(OCCn2c(CCNC(=O)C3CCCCC3)nc3ccccc32)c1	.	-13.9%	.	.	.	11.9%
Cc1cc(Cl)ccc1OCC(=O)OCC(=O)NC1CCCC1	-9.0%	5.4%	-14.2	-0.5%	-10.6%	-12.5%
O=C(Nc1ccc(C#Cc2ccccc2)cc1)C1CC1	47.1%	.	-64.1*	2.31µM*	4.61µM*	.
N/C(=N\OC(=O)C1CCCCC1)c1ccc(Cl)cc1	41.7%	.	-1.5	.	.	.
COC(=O)c1cc2c(c3c4cc(OC)ccc4n(S(C)(=O)=O)c13)C(=O)N(C)C2	.	.	-19.9	.	.	.
COc1cc(C(=O)N2CCc3c([nH]c4ccccc34)C2c2ccc(F)cc2)cc(OC)c1OC (configuration not stated)	-14.2%	-6.8%	28.6	.	8.91µM*	-16.5%
